KDM5B inh: blocks human KDM5B histone demethylase activity; KDM5B demethylase, FDH-coupled NADH fluorescence (FDH is formaldehyde dehydrogenase); Potency, µM (titrated, usually from 57.7 µM), hits mostly inhibitors; 220,000 compounds, 2.6% hits; AID 1347165; note: potency is the fitted concentration of half-maximal effect; 0% is about no effect; nearly all actives have a fitted effect of over 70% in size
Target sequence (Q9UGL1 whole entry, looked up): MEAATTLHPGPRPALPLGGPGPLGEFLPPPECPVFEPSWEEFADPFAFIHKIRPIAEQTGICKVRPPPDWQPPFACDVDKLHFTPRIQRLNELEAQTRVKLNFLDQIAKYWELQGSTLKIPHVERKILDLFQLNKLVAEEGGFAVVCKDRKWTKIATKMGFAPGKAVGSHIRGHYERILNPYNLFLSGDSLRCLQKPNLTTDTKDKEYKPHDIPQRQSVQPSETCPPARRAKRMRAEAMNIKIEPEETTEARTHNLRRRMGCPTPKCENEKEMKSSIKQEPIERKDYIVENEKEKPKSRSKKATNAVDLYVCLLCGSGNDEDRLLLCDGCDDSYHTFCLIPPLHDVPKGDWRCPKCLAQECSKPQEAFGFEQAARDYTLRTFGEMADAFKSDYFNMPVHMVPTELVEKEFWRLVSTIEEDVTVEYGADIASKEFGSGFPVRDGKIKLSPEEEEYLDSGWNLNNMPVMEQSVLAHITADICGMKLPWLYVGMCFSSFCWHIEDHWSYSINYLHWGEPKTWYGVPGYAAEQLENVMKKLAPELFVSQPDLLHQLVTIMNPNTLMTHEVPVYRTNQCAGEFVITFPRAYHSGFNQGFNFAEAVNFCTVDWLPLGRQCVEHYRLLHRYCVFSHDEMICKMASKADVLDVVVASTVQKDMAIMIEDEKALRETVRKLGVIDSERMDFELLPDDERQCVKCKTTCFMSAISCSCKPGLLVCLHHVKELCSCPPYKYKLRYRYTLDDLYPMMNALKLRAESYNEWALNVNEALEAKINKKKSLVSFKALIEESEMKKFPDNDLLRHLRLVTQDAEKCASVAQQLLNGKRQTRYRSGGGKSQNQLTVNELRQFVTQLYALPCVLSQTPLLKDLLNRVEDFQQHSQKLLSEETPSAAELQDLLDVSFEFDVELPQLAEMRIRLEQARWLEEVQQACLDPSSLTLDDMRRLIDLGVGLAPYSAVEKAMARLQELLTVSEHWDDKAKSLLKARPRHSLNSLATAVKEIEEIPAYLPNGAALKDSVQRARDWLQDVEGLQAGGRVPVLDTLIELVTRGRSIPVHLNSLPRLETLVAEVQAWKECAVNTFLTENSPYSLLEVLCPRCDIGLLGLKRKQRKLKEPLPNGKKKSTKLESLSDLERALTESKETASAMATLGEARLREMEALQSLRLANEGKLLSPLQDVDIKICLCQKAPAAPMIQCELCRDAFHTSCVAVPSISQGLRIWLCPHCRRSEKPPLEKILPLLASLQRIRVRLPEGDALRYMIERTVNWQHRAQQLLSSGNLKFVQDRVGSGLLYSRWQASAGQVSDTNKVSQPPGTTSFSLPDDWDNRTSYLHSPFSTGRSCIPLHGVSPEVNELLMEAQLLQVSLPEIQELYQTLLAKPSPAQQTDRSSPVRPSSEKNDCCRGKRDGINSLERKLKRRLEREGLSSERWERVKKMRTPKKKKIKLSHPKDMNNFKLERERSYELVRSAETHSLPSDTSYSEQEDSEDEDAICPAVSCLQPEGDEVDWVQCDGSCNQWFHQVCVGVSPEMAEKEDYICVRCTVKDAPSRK
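Compound dilutions met 200 nM (final) KDM5BΔAP for 10 min at room temperature before substrate addition. The substrate mix held 12.5 µM H3K4me3 with cofactors 25 µM α-ketoglutarate and 50 µM Fe²⁺. NADH signal gain over 30 min defined activity.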
IP6K1 inh: IP6K1 kinase inhibition. Q92551. IP6K1 kinase, ADP-Glo luminescence, 2 h; stronger effect = lower value. activity change, % (series mostly up to about 58 µM). 140,000 compounds, 0.81% hits; in the data active = activity change below about -25%; note: % is set by controls: 0 for no effect and ±100 for the full control effect
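ADP-Glo luminescence measures ADP made by human IP6K1 during a 2 h RT reaction with ATP/IP6 (mix at 1.3 mM/130 uM); top library doses 57.5 and 19.1 uM final.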
SNCA viab count: cell viability loss counter-screen; HEK-293-SNCA-luc viability, GF-AFC fluorescence, 24 h; Potency, µM (doses to about 57.1 µM), for the others: at the highest dose activity change, negative = cytotoxicity, most hits filed as cytotoxic; 150,000 compounds, 0.12% hits;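 note: potency is the fitted concentration of half-maximal effect; 0% = DMSO-treated cells and -100% = medium-only wells without cells; nearly all actives have a fitted effect of over 30% in size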
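Cytotoxicity counterscreen: after 24 h compound treatment of genome-edited SNCA-luciferase HEK-293 cells, live-cell protease substrate GF-AFC read by fluorescence after 30 min; activity scaled between DMSO (0%) and medium-only (-100%), curves Hill-fitted.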
SNCA expr inhib: inhibitors of alpha-synuclein (SNCA) gene expression; HEK-293 SNCA-luciferase knock-in, luminescence, 24 h; Potency, µM (highest dose often 57.2 µM), for the others: at the top dose activity change, negative = inhibition, usual class: inhibitors; 140,000 compounds, 0.17% hits; AID 1671194;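 note: potency is the fitted concentration of half-maximal effect; plate controls were DMSO cells for no effect and cell-free wells for full effect; nearly all actives have a fitted effect of over 45% in size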
An asterisk follows results filed as active; i = inactive; ? = inconclusive; . = no result shown; [ ] = dose if it differs, or a comment. Compounds with a hit are over-represented: about 2.8% of the library has one in this group of screens. Unless noted, calls come from the whole dose curve; as a rule, active = well fitted curve in the direction sought with a large enough effect; inconclusive = small, poorly fitted or top-dose-only effect, or another doubt; inactive = no such curve, though single readings can be large; an effect the other way counts as inactive or inconclusive.

SMILES	KDM5B inh	IP6K1 inh	SNCA viab count	SNCA expr inhib
O=C(Nc1ccc(Cl)nc1)c1cnn2ncccc12	40µM*	12	8%[87.6 µM]	35%[87.6 µM]
CN1Cc2cccn2CC1CNC(=O)Cc1cccc(F)c1 (stereo not drawn)	28µM*	-9	12%	17%
CCNc1ncnc2sc3c(c12)CCN(Cc1ccc[nH]1)C3	28µM*	-3	-21%	?
CCN(CC)S(=O)(=O)N1CCCC(c2nncn2C)C1 (stereo not drawn)	i	.	.	.
Cc1ccc(CC(=O)NC2CC3CCC2(C)C3(C)C)cc1C (stereo not drawn)	i	.	.	.
Cc1ccc(-c2ccc3nnc(CNC(=O)c4ccccc4F)n3n2)cc1C	28µM*	-7	-5%	48%
COc1ccc2cc(C(=O)N3CCN(C)CC3)[nH]c2c1	i	.	.	.
Cn1c2c(c3ccccc31)CN(C(=O)c1ccccc1)CC2	?	3	-3%	6%
COc1ccc(S(=O)(=O)c2c(C)c(C)n(C(C)C)c2NC(=O)c2cccs2)cc1	i	.	.	.
CCc1noc(-c2cccn3c(CNC(=O)CCc4ccc(OC)cc4)nnc23)n1	i	10	14%	-3%
COc1ccc(CCC(=O)N(C)C2CCc3nnc(C)n3CC2)cc1OC (stereo not drawn)	i	-8	12%	0%
CCCc1noc(-c2cccn3c(CNC(=O)C4CCCC4)nnc23)n1	28µM*	8	-4%	10%
Cc1cn2nc(C(=O)NCc3ccc(C(F)(F)F)cc3)cc2c(N2CCSCC2)n1	28µM*	0	4%	-2%
Cc1cc(C)cc(-n2ccn3c(SCC(=O)c4ccc(Br)cc4)nnc3c2=O)c1	i	.	.	.
COc1ccccc1CN1CCNc2cnc(OCc3cccnc3)cc2C1	?	-24	-5%[87.6 µM]	-5%[87.6 µM]
CN(C)C(=O)N1CCCn2nc(CNC(=O)c3ccc4[nH]ccc4c3)cc2C1	?	24	2%	-15%
Cc1ccc(C(=O)N(CCCN)C(c2oc3cc(Cl)ccc3c(=O)c2Cc2ccccc2)C(C)C)cc1 (stereo not drawn)	.	-1	30µM*	.
Cn1ccnc1-c1ccc(N2CC[C@](C)(O)[C@@H](O)C2)nn1	?	-4	5%	220%
COc1ccc(CCNC(=O)c2c(C)noc2-c2ccccc2OC)cc1OC	i	-10	8%	6%
CNC(=O)[C@@H]1CN(C(=O)c2cc3ccc(OC)cc3[nH]2)C[C@H]1C1CCN(C)CC1	20µM*	17	10%[12.5 µM]	19%
Cc1ccc(C)c(C(=O)C(C)Oc2ccc(C#N)cc2)c1 (stereo not drawn)	i	.	.	.
Cc1cccc(CNC(=O)c2ccc(-c3nnc4ccc(NC(=O)C5CCC5)cn34)cc2)c1	28µM*	-5	-26%	?
CC(NCc1ccccc1)C(=O)O (stereo not drawn)	i	.	.	.
Cn1c(-c2ccccc2)csc1=N	i	.	.	.
CN(C)C(=O)CCS(=O)(=O)Cc1coc(-c2ccc(F)cc2)n1	i	.	.	.
SMILES	KDM5B inh	IP6K1 inh	SNCA viab count	SNCA expr inhib
O=C(O)Cn1ccc2cc(OCc3cccc(-c4ccc(F)c(Cl)c4)c3)cnc21	40µM*	-11	3%[87.6 µM]	10%[87.6 µM]
COCCCNc1ccc2nnc(-c3ccccn3)n2n1	?	-9	10%[87.6 µM]	2%[87.6 µM]
Cc1ccc2c(COC(=O)C3=NN(C)C(=O)CC3)cc(=O)oc2c1	i	.	.	.
COc1ccc2cc(CN3CCC(CO)CC3)c(-c3ccc(Cl)cc3)nc2c1	?	-2	-18%	?
O=C(Cc1cccnc1)N1CCc2c(nc3cc(-c4ccccc4)[nH]n3c2=O)C1	28µM*	12	3%	-9%
CCOC(=O)CCCOc1cccn2c(=O)c(-c3cc(C)n(-c4ccccc4)n3)c(C)nc12	25µM*	-4	10%	-8%
Cc1ccc(Cn2cc(-c3ccncc3)cc2C(=O)NCC2CC2)cc1	35µM*	0	3%	10%
COc1ccc(-c2noc(-c3nc(Cc4cccc(F)c4)no3)n2)cc1	28µM*	15	-1%	-2%
O=C(NC1CCN(c2cc(-c3ccccc3)[nH]n2)CC1)c1ccccc1	i	12	8%	39%
CCn1ccnc1CN(C)C(=O)c1cc(-c2cnc(C)nc2)nc2cc(F)ccc12	i	-2	-1%	13%
COc1ccccc1-c1ccc(CN2CCC(NC(=O)C3CCCCC3)C2)cc1 (stereo not drawn)	.	8	.	.
O=C1NCCCCCCN(Cc2cccc(OC(F)(F)F)c2)[C@H]2CCC[C@@H]12	5.6µM*	8	0%	-6%
COc1ccc(CC(=O)NCCNC(=O)c2cccc(-c3ccc(C(F)(F)F)cc3)c2)cc1	.	-14	-19%[12.5 µM]	13%
O=C(NCC1COCCO1)c1ccc(CN2CCC(N3CCCC3)CC2)[nH]c1=O (stereo not drawn)	28µM*	-9	-1%	13%
COc1ccc(-c2cc(C(=O)NCC[S+](C)(=O)[O-])c3c(c2)N(C)CCO3)cn1	32µM*	-22	-8%[87.6 µM]	-3%[87.6 µM]
FC(F)(F)C(Oc1nc(N2CCCCC2)nc(N2CCOCC2)n1)C(F)(F)F	i	.	.	.
Nc1ncccc1CNC(=O)[C@H]1CCC[C@H](O)C1	25µM*	18	3%	8%
CCOC(=O)c1c(C)n(-c2ccccc2)c2ccc(OC(=O)c3ccccc3NC(=O)C(C)C)cc12	?	-13	?	?
CCc1nccc(CN2CCC(c3nn(C)c(=O)n3CC)CC2)n1	16µM*	-2	3%	10%
CCc1ccccc1-n1nc(-c2c(C)nc3scc(CC(=O)NCc4ccccc4)n3c2=O)cc1C	?	4	2%	9%
COCc1ccc2c(c1)c(OC(C)(C)C(=O)NC1CC1)nn2CCC(C)C	40µM*	-7	-1%[87.6 µM]	-39%[87.6 µM]
COc1ccc(-c2nccc3c(=O)cc(N4CCN(C)CC4)oc23)cn1	32µM*	-12	12%[87.6 µM]	11%[87.6 µM]
COc1ccc(-c2cn3c(n2)sc2cc(C(=O)NCCCN4CCCCC4)ccc23)cc1	?	-9	?	-5%
Cc1ccc(OCC(O)Cn2c(N(C)Cc3ccccc3)nc3c2c(=O)[nH]c(=O)n3C)cc1 (stereo not drawn)	i	.	.	.
